Calls of active or inactive are those of the source.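 The calls were made as follows: active = viability at or under a set limit in both replicates, limit being median viability minus 3 SD (cut at about 48% in these data, passing the limit was not always enough); inconclusive = at or under the limit in just one replicate; inactive = at or above the limit in both replicates.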

The nature of this assay: H69AR cell proliferation blockers – human, duplicate replicates, primary screen (AID 580).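 Also: 100% = mean luminescence of untreated wells and 0% = no signal.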 As to conditions: H69AR lung tumor cells viability, ATP luminescence, 72 h; at 10 µM; hits give low values.
With `CC1(C)Cc2cccc(OCC(=O)O)c2O1`, the viability is 95.4% (inactive).
As for `CCn1cc(C(=O)O)c(=O)c2cc(F)c(N3CCN(C(=O)Nc4ccccc4)CC3)cc21`, the viability was 79.5% (inactive).
Take `[O-][n+]1c2ccc3nonc3c2nn1-c1ccccc1Cl`: the viability was 95.1% (inactive).
With `Cc1oc(-c2ccccc2Cl)nc1CSCC(=O)N1CCCC1`, the viability was 99.5% (inactive).
As to `CC(NC(=O)Cc1cccs1)c1ccc2c(c1)OCO2` (stereo not given), the viability was 99.9% (inactive).
`O=C(NCc1ccco1)c1csc(Nc2ccccc2Cl)n1`: the viability is 78.2% (inactive).
In the case of `O=C(Nc1ccc2c(c1)OCO2)C1CCCN1C(=O)Nc1ccccc1F` (stereo not given), the viability was 96.2% (inactive).
Consider `COCCNC(=O)CC(NS(=O)(=O)c1ccc(NC(C)=O)cc1)C(C)C` (stereo not given), for which the viability was 95.1% (inactive).
`Cc1ccc(S(=O)(=O)NCCN2CCOCC2)cc1C`: the viability was 86.1% (inactive).
For `Cc1n[nH]c(C)c1S(=O)(=O)N1CCN(c2ccccn2)CC1`, the viability was 103% (inactive).
On to `COCCNC(=O)CN(C)S(=O)(=O)c1ccc2c(c1)OCCO2`, for which the viability is 100% (inactive).
For the molecule `Cc1cc(C(F)F)n2nc(C(=O)Nc3ccc(S(=O)(=O)N4CCCCCC4)cc3)nc2n1`, the viability was 83.3% (inactive).
In the case of `O=C(O)C1C2C=CC(O2)C1C(=O)NCc1ccc(Cl)cc1` (stereo not given), the viability was 104% (inactive).
Regarding `Cc1ccc(NC2c3ncccc3C(=O)N2C2CCCCC2)cc1C` (stereo not given), the viability is 92.7% (inactive).
`C=CCOc1ccc(C2C(C(=O)c3ccco3)=C(O)C(=O)N2Cc2cccnc2)cc1` (stereo not given): the viability is 90.9% (inactive).
For the molecule `COCCNC(=O)C(c1ccncc1)N(C(=O)Cn1nnc2ccccc21)c1ccc(OC)cc1` (stereo not given), the viability was 104% (inactive).
Then `CCOc1ccc(NC(=O)CSc2nnc(Cc3cccn3C)n2-c2ccc(OC)cc2)cc1`, with 90.6% (inactive); and `CCOC(=O)N1CCC(O)(c2cc(C)c(C)cc2C)CC1`, with 99.4% (inactive); and `Clc1cccc(Nc2c3c(nc4ncnn24)CCC3)c1`, with 83.8% (inactive).
As to `O=c1cc(-c2ccc(Cl)cc2)[nH][nH]1`, the viability is 91.6% (inactive).
Then `Cc1nc(N)c(C#N)c(-c2cccnc2)c1C`, with 102% (inactive); and `CCOC(=O)c1c(NC(=O)OC)sc(C(=O)N(C)C)c1C`, with 108% (inactive).
For `O=C(NCCO)c1scc2c1OCCO2`, the viability was 93.6% (inactive).
Under `c1ccc2c(c1)Cn1c-2nc2ccccc21` stands 78.4% (inactive); under `CCOC(=O)C1=C(C)Nc2ncnn2C1c1ccccc1F` (stereo not given), 95.6% (inactive).
Under `Cc1nc2ccc(NC(=O)N3CCOCC3)cc2s1` stands 89.8% (inactive).
Turning to `Nc1nnnn1/N=C/c1ccccc1OCc1ccccc1`, the viability is 95.3% (inactive).
As to `COc1cccc(-c2noc(-c3cccs3)n2)c1`, the viability is 81.5% (inactive).
Under `CC1CCN(S(=O)(=O)c2ccc(S(=O)(=O)NCC(=O)C(C)(C)C)cc2)CC1` stands 91.8% (inactive).
As for `OCCN1CCN(CC(O)COc2ccc3ccccc3c2)CC1` (stereo not given), the viability was 102% (inactive).
In the case of `O=C(NCc1cccnc1)c1ccccc1Br`, the viability was 95.1% (inactive).
For the molecule `C=CCNC(=O)c1cccc(Br)c1`, the viability is 92% (inactive).
On to `CC(c1nnc(SCC(=O)Nc2sccc2C#N)n1-c1ccc(Cl)cc1)N(C)C` (stereo not given), for which the viability is 75.4% (inactive).
With `O=C(c1cc(S(=O)(=O)N2CCOCC2)ccc1F)N1CCCc2ccccc21`, the viability is 90.9% (inactive).
With `CC(C)Oc1ccc(N2CC(C(=O)Nc3ccccc3F)CC2=O)cc1` (stereo not given), the viability is 97.6% (inactive).
`COCCn1c(C23CC4CC(CC(C4)C2)C3)n[nH]c1=S`: the viability is 77.2% (inactive).
Under `COc1cccc(C2=Nn3c(nnc3-c3ccccc3O)SC2)c1` stands 67.2% (inactive); under `COc1cc(OC)c(OC)cc1CN(C)CCc1ccccn1`, 86.9% (inactive); under `CC(=O)c1c(C)nn(CC(O)COc2ccc3c(c2)CCC3)c1C` (stereo not given), 87.4% (inactive).
In the case of `Cc1cccn2cc(-c3ccccc3)nc12`, the viability is 91.5% (inactive).

As usually defined, the viability is a read-out of living cells in per cent, often relative to untreated cells.

Source of the values: PubChem BioAssay.
